SARS 3CLpro inh: SARS-CoV 3CLpro protease inhibition. P0C6X7. recombinant SARS-CoV 3CLpro, quenched FRET peptide cleavage. inhibition, % at 6 µM. 290,000 compounds, 0.14% hits; in the data active means inhibition above about 12%
CCHF vOTU inh: blocks the CCHF virus ovarian tumor domain protease; 370,000 compounds, 0.55% hits; CCHFV vOTU protease, Pep-AMC fluorescence; AID 651958; inhibition, % at 11.5 µM; in the data active means inhibition above about 30%
Mtb hypoxia inh: Mtb hypoxia fluorescent reporter inhibition; M. tuberculosis hypoxia-regulated fluorescent reporter, fluorescence; fluorescence inhibition, % (no concentration beside the values); 300,000 compounds, 0.1% hits; AID 1159583; in the data active means fluorescence inhibition mostly above about 23%, no sharp cut-off; inactive means mostly below about 17%
VHR inh abs: inhibitors of human VHR1 phosphatase (DUSP3) | P51452 | recombinant VHR phosphatase, pNPP absorbance | inhibition, % at 13.3 µM | 290,000 compounds, 0.52% hits | AID 1654; in the data active means inhibition above about 50%
Target sequence (P51452 whole entry, looked up): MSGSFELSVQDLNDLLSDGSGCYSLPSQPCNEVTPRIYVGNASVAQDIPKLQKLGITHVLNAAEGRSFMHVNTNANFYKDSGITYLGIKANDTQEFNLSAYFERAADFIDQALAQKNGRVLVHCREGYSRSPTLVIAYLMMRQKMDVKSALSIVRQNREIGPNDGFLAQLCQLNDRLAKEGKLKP
SSB-PriA inh: blocks PriA binding to SSB C-terminal tail | AlphaScreen SSBct-PriA binding, biotinylated peptide | inhibition, % at 33 µM | 430,000 compounds, 0.6% hits | AID 1272365; in the data active means inhibition mostly above about 37%, no sharp cut-off; inactive means mostly below about 20%
Numbers stand for hits; - = inactive; . = no result shown; ! = not active in a repeat. Most compounds without a hit are left out; they make up all but 1.3% or so of the library.

SMILES | SARS 3CLpro inh | CCHF vOTU inh | Mtb hypoxia inh | VHR inh abs | SSB-PriA inh
CN1C(=O)N(CC(=O)Nc2nc(-c3ccccn3)cs2)C(=O)C12CCCCC2 | . | . | . | . | 101
COc1ccc(CCNC(=O)CC(C)S(=O)(=O)c2ccc3c(c2)NC(=O)CO3)cc1OC (stereo not given) | - | - | - | 59 | -
O=C(NCCn1ncc2c(=O)n(Cc3cccc(C(F)(F)F)c3)cnc21)c1ccco1 | . | . | . | . | -
C/C(=N\NC(=O)c1cccnc1)c1ccccc1 | - | - | . | 59 | .
CN(C)CCCN(C(=O)c1ccc([N+](=O)[O-])o1)c1nc2cc3c(cc2s1)OCO3 | - | 51 | - | - | -
COC(=O)c1ccccc1NC(=O)C(=O)NCc1ccncc1 | - | - | - | 56 | -
CCOc1cc2c3c(c1)C1(OCCO1)C(=O)N3C(C)(C)CC2C (stereo not given) | - | - | . | - | -
C=CCn1nc([N+](=O)[O-])nc1Sc1cccc2cccnc12 | - | . | - | - | 102
Cc1nc(OC(C)C)cc(N2CCNCC2)n1 | . | . | . | . | -
Cc1nnc(CNC(=O)c2cnn3c2OCCC3)o1 | . | . | . | . | -
Cc1ccc(NC(=S)NNC(=O)c2ccc(N3CCOCC3)c([N+](=O)[O-])c2)cc1Cl | - | - | . | - | 38
CCN(CC)C(=O)c1ccc(/C=C/c2c[nH]c3ccccc23)[n+](C)c1 | - | - | - | - | -
Cc1cc(=O)oc2cc(OC(=O)CCN3C(=O)c4ccccc4C3=O)ccc12 | - | - | - | - | -
COC(=O)[C@]12C[C@H](CC(=O)NCCc3ccccc3OC)C(=O)N(CCc3ccc(OC)c(OC)c3)C1=C[C@H](C(C)C)O[C@@H]2C1CC1 | . | - | . | . | .
CN(Cc1ccccc1)c1oc(COc2ccccc2F)nc1C#N | - | - | . | - | 51.1
CSc1ccccc1OCc1cc(C(=O)N2CCc3[nH]cnc3C2c2ccccn2)no1 (stereo not given) | - | - | - | - | 52
CN(C)CCCN(C(=O)c1ccc2c(c1)CCCC2)c1nc2ccc(Cl)cc2s1 | - | - | 38 | - | -
N#Cc1ccc(OCC(=O)N2CCN(S(=O)(=O)c3ccc(Cl)s3)CC2)cc1 | . | - | 27.2 | . | -
Cc1csc(N2CCCC2c2nc3cc(Cl)c(N4CCCCC4)cc3n2CCOCCO)n1 (stereo not given) | . | - | - | . | -
O=S(=O)(Cc1ccc(Cl)cc1)N1CCCSCC1CN1CCCC1 (stereo not given) | . | . | . | . | -
O=C(CNc1cccc(Cl)c1)c1ccc(Br)cc1 | - | - | - | 51 | -
COc1cc2[nH]c3c(=O)n(CCN4CCCCC4)cnc3c2cc1OC | - | - | . | 53 | -
Cn1nc(C(=O)Nc2nc(-c3ccccn3)cs2)c2ccccc2c1=O | . | - | - | . | 43
Cc1cc(C(=O)Nc2nc(-c3ccccn3)cs2)ccc1[N+](=O)[O-] | - | - | - | - | 47
O=C(CSc1ccc(-c2ccccn2)nn1)N1CCCc2ccccc21 | - | - | - | - | 62!
SMILES | SARS 3CLpro inh | CCHF vOTU inh | Mtb hypoxia inh | VHR inh abs | SSB-PriA inh
COc1ccc(S(=O)(=O)N2CCN(C(=O)c3cnn4c3CCCC4)CC2)cc1C(N)=O | . | . | . | . | -
COC=C1C(c2nnc(-c3cccnc3)o2)=NNN1c1ccc(Cl)cc1 | . | . | . | . | -
O=[N+]([O-])c1ccc(C2CCCCC2=NOCc2ccccc2F)c([N+](=O)[O-])c1 (stereo not given) | . | . | . | . | 50
COc1cc(/C=C2/C(=O)N(c3ccc(Br)cc3)N=C2C)cc(OC)c1OC | - | . | - | - | -
ClC1(Cl)CC1CSc1cccc2cccnc12 (stereo not given) | . | . | . | . | 128
O=[N+]([O-])c1ccc(N2CCN(C(=S)Nc3cccc(F)c3)CC2)cc1 | - | - | - | 50 | -
O=C(c1ccco1)N1CCN(C(=O)c2cnn(-c3cccc(F)c3)c2C2CCNCC2)CC1 | - | - | - | - | -
Cc1cc(OC(=O)c2ccccc2[N+](=O)[O-])c([N+](=O)[O-])c(=O)[nH]1 | - | - | - | - | 99
O=C1CSC(=S)N1N=Cc1ccc(O)c(O)c1O | . | . | - | . | 100
Cc1ccc(S(=O)(=O)N2[C@@H](c3ccccc3)C(C(=O)O)=CC[C@H]2c2ccc3c(c2)OCO3)cc1 | . | - | . | . | -
COc1ccc(CC(=O)Oc2cc(C)ccc2C)cc1 | - | - | - | 58 | -
O=C(NCCC(O)c1ccco1)C(=O)NCC1CCCO1 (stereo not given) | . | . | . | . | -
CCOC(=O)Nc1ccc2c(c1)Nc1ccccc1S2 | - | - | - | - | 53
O=C(Nc1ccccc1-c1cn2ccsc2n1)c1cc(-c2cccs2)on1 | . | . | . | . | -
COc1ccc(CNC(=O)c2cc3cccc(OC)c3oc2=N)cc1 | - | - | - | 53.5 | -
Cc1ccc(C(=O)Nc2nc(-c3ccccn3)cs2)cc1 | . | . | . | . | 78
CCOc1ccc(NC(=S)Nc2cccc3ccccc23)cc1 | - | - | - | - | 50
CC(=NN1CCN(c2ccc(Cl)cc2)CC1)c1cccc([N+](=O)[O-])c1 | . | . | - | . | -
O=C(NC1CCN(c2cc(C(F)(F)F)ncn2)CC1)c1c[nH]c2ccccc12 | . | . | . | . | -
CCOc1ccc2ccccc2c1/C=N/NC(=O)CNC(=O)C(c1ccccc1)c1ccccc1 | - | - | . | 52 | .
O=C(NCC(=O)N1CCN(Cc2ccccc2)CC1)c1ccc(Cl)cc1 | - | - | - | 57 | -
Cc1ccc(C)c(Nc2c([N+](=O)[O-])ccc3nonc23)c1 | - | - | - | - | 50
Cc1cc(Cl)cc2c(N=Nc3ccccc3C(=O)O)c(O)[nH]c12 | - | - | - | - | -
COc1ccc(N2C(=O)CC(Sc3ncn[nH]3)C2=O)c(OC)c1 (stereo not given) | - | 55 | - | - | -
CN=c1scc(-c2ccccc2F)n1/N=C(\C)c1cccnc1 | - | - | . | 58 | .
SMILES | SARS 3CLpro inh | CCHF vOTU inh | Mtb hypoxia inh | VHR inh abs | SSB-PriA inh
CC(C)=NNc1nc2ccccc2[nH]1 | . | . | . | . | 69
CC(C)C(=O)N1CC(=O)Nc2ccccc21 | . | . | . | . | -
O=C(O)c1ccc2ccc3ccccc3c2c1 | . | - | - | . | -
COc1cccc(CN(C)CC(=O)Nc2cc(S(=O)(=O)N3CCCC3)ccc2Cl)c1OC | . | - | - | . | 42.1
Cc1ccc2c(c1)N(c1ccc(Cl)c(C(F)(F)F)c1)C=C(C#N)S2(=O)=O | . | . | . | . | -
CC(OC(=O)c1nn(C(C)C)c(=O)c2ccccc12)C(=O)Nc1ncc(Cl)cc1Cl (stereo not given) | - | - | - | 60 | -
CCCCNC(=S)N(CCCO)Cc1cc2cc3c(cc2[nH]c1=O)OCCO3 | - | - | - | 51 | -
C[C@@H]1O[C@@H](O[C@H]2[C@H](Oc3cc(O)c4c(c3)OC(c3ccc(O)cc3)CC4=O)O[C@H](CO)[C@@H](O)[C@@H]2O)[C@H](O)[C@H](O)[C@H]1O (stereo not given in full) | . | - | . | . | -
CCCCn1c(NS(=O)(=O)c2ccc3ccccc3c2)c(S(=O)(=O)c2ccc(C)cc2)c2nc3ccccc3nc21 | . | . | . | . | -
CCc1c(C)nc(SCC(=O)Nc2ccc(Br)cc2)[nH]c1=O | - | - | - | - | 101
O=S1(=O)N=C(N/N=C/c2ccccn2)c2ccccc21 | - | - | . | - | .
COC(CNC(=O)c1cccnc1)OC | - | - | - | - | -
CC(Sc1nc(-c2ccccc2)cc(=O)[nH]1)c1ccccc1 (stereo not given) | . | . | . | . | -
O=C(NCc1ccc(C(O)c2cccs2)s1)c1ccoc1 (stereo not given) | . | . | . | . | -
